The whole screen tested about 52,000 compounds, of which about 4,300 (8.3%) were called active. No stated cut-off is given here; in the data, active means survival mostly below about 52% (no sharp cut-off); inactive means mostly above about 56%. Many of the other results were omitted from the sample, so actives are more common in it than they were.
system: DeltatarO mutant; assay: growth inhibition of S. aureus wild type versus tarO mutant, primary screen, teichoic acid synthesis inhibitors, RN4220, OD600 (AID 463173); conditions: OD600, 18 h, stronger effect = lower value, screened at 18.75 µg/mL (by protocol)

| SMILES | survival |
| --- | --- |
| O=C(O)c1ccc(CN2CCCCC2)cc1 | 79% (inactive) |
| CC(C)(C)C1CCc2nc(NC(=O)COc3ccc(F)cc3)sc2C1 (stereo not drawn) | 115% (inactive) |
| Cc1ccc2onc(CC(=O)Nc3ccc(C(C)C)cc3)c2c1 | 46% (active) |
| COc1ccccc1NC(=O)CSc1nc(-c2ccccc2F)nc2cc(=O)[nH]n12 | 71% (inactive) |
| O=C(c1cccs1)N1CCCc2cc(NS(=O)(=O)c3cc(F)ccc3F)ccc21 | 73% (inactive) |
| Cn1c(-n2cccc2)c(-c2c(-c3ccccc3)[nH]c3c2c(=O)[nH]c(=O)n3C)c(=O)[nH]c1=O | 60% (inactive) |
| CCCN1C(=O)c2[nH]nc(-c3ccc(F)cc3)c2C1c1ccc(O)c(OCC)c1 (stereo not drawn) | 51% (inactive) |
| CCOc1ccc(Nc2nc3c(S(=O)(=O)c4ccc(CC)cc4)nnn3c3ccc(Cl)cc23)cc1 | 104% (inactive) |
| Cc1cccc(CNC(=O)c2oc3c(c2C)-c2nn(Cc4cccc(Cl)c4)cc2CC3)c1 | 97% (inactive) |
| Cc1ccc(S(=O)(=O)C(CNC(=O)Cc2ccc(Cl)cc2)c2cccs2)cc1 (stereo not drawn) | 85% (inactive) |
| CCCCNc1nc2c(S(=O)(=O)c3ccc(Br)cc3)nnn2c2ccsc12 | 74% (inactive) |
| CCOC(=O)c1c(NC(C)=O)sc2c1CCC2 | 77% (inactive) |
| Cc1ccc(OCc2ccc(-c3nc(C#N)c(NCc4ccccc4Cl)o3)o2)cc1 | 100% (inactive) |
| Cc1nc2sccn2c(=O)c1S(=O)(=O)Nc1cc(C(F)(F)F)ccc1Cl | 69% (active) |
| Cc1ccc(O)c(C(CC(=O)NCC2(c3ccccc3)CCCC2)c2ccccc2)c1 (stereo not drawn) | 82% (inactive) |
| COc1ccc(Cl)cc1NC(=O)CSc1cc(C)[nH]c(=O)n1 | 80% (inactive) |
| CCOC(=O)c1c(Oc2ccc(OC)cc2)nnc(-c2ccccc2)c1-c1ccccc1 | 75% (inactive) |
| O=C(CN1CCN(c2ccccn2)CC1)N(c1ccccc1)c1ccc2ccccc2c1 | 59% (inactive) |
| Cc1ccc(Cn2c(SCC(=O)NCc3ccccc3Cl)nc3ccsc3c2=O)cc1 | -5% (active) |
| Cc1c(C(=O)Nc2ccc(F)c(F)c2)oc2ccc(S(=O)(=O)N3CCCCC3)cc12 | 52% (active) |
| CCOC(=O)C(C)Sc1nc(-c2ccccc2Cl)cc(-c2ccccc2)c1C#N (stereo not drawn) | 64% (inactive) |
| Cc1ccc(S(=O)(=O)c2nc(-c3cccc(Cl)c3)oc2NCc2ccccc2)cc1 | 168% (inactive) |
| CCN(C(=O)CSc1nc2ccccc2n1Cc1ccc(F)cc1Cl)c1ccccc1 | 77% (inactive) |
| CC(=O)c1ccc(NC(=O)COc2ccccc2-c2nc(-c3ccc(C)cc3)no2)cc1 | 57% (inactive) |

| SMILES | survival |
| --- | --- |
| Nc1nnc(CCC(CCc2nnc(N)s2)(CCc2nnc(N)s2)C(=O)c2ccccc2)s1 | 92% (inactive) |
| COc1cccc(NC(=O)Cn2cc(S(=O)(=O)Cc3ccccc3F)c3ccccc32)c1 | 78% (inactive) |
| COc1ccc(C)cc1NC(=O)C1COc2ccccc2C1 (stereo not drawn) | 83% (inactive) |
| COc1cc(OC)c(NC(=O)CN2C(=O)CCn3nc(-c4cccn4C)cc32)cc1Cl | 90% (inactive) |
| COc1ccc(C(=O)Oc2c(Sc3ccc(C)cc3)c(C)nn2C(C)(C)C)c(OC)c1 | 49% (inactive) |
| Cc1oc2ccc(NS(=O)(=O)c3ccc(F)cc3)cc2c1C(=O)O | 193% (inactive) |
| COc1ccc(C)cc1NS(=O)(=O)c1c(C(=O)N2CCC(C)CC2)c(C)n(C)c1C | 89% (inactive) |
| N#Cc1c(C(F)(F)F)cc(=O)n2c1[nH]c1ccccc12 | 37% (active) |
| O=C(N/N=C/c1ccc(-c2ccc(Cl)c(C(=O)O)c2)o1)c1ccncc1 | 68% (inactive) |
| COc1ccc(-c2cc(C(=O)NCc3ccccc3)c3c(-c4ccccc4)[nH]nc3n2)cc1 | 93% (inactive) |
| CCc1cccc(CC)c1NC(=O)c1c(C)oc2ccc(O)c(CN3CCCC3)c12 | 113% (inactive) |
| COc1ccc2c(c1)c1c(c(=O)n(-c3ccc(OC)c(OC)c3)c(=O)n1Cc1ccc(C)cc1)n2C | 73% (inactive) |
| Cc1ccc(NC(=O)C2CCCN(c3ncnc4c3nc3n4CCCCC3)C2)cc1F (stereo not drawn) | 92% (inactive) |
| Cc1ccc2occ(CC(=O)Nc3ccc(S(=O)(=O)N4CCC(C)CC4)cc3)c2c1 | 55% (active) |
| Clc1cccc(CNCCCSc2nnnn2-c2ccccc2)c1 | 68% (inactive) |
| Cc1cccc(-c2nc3c4ccccc4n(CC(=O)Nc4cccc(F)c4)c(=O)n3n2)c1 | 95% (inactive) |
| Cc1cccc(-c2nc(S(=O)(=O)c3ccccc3)c(N3CCN(c4ccccc4)CC3)o2)c1 | 112% (inactive) |
| Cc1ccc(C)c(NC(=O)c2ccc3c(c2)CCN3S(=O)(=O)c2ccccc2)c1 | 40% (active) |
| CC(C)Oc1ccccc1-c1nc(SCC(=O)c2ccc(F)cc2)n[nH]1 | 40% (active) |
| COc1cccc(NC(=O)C(Cc2ccccc2)NS(=O)(=O)c2ccc3c(c2)c(=O)n(C)c(=O)n3C)c1 (stereo not drawn) | 79% (inactive) |
| CC(C)c1ccc(C2c3c(-c4ccccc4O)n[nH]c3C(=O)N2Cc2ccncc2)cc1 (stereo not drawn) | 88% (inactive) |
| CCn1cnc2sc3c(c2c1=O)CCCC3 | 101% (inactive) |
| COCCNC(=O)c1sc2ncccc2c1-n1c(C)ccc1C | 98% (inactive) |
| CCn1cc2nc(SCc3cccc(Cl)c3)n(Cc3ccc(C)cc3)c(=O)c2n1 | 44% (inactive) |

| SMILES | survival |
| --- | --- |
| O=C(CSc1cn(CC(=O)N2CCCCCC2)c2ccccc12)Nc1ccccc1F | 77% (inactive) |
| COc1cccc(CNC(=O)c2ccc(-c3nc(CS(=O)c4ccccc4)c(C)o3)cc2)c1 (stereo not drawn) | 92% (inactive) |
| COC(=O)c1ccc(NC(=O)c2nn(C)c3c2CS(=O)(=O)c2ccccc2-3)cc1 | 81% (inactive) |
| Cc1cc(-c2ccccc2)n2nc(-c3cccc(Br)c3)cc2n1 | 14% (active) |
| Cc1cc(C)cc(NS(=O)(=O)c2ccc(-n3cccn3)cc2)c1 | 75% (inactive) |
| CCCn1c(-c2ccc(F)cc2)cnc1SCC(=O)N1CCCCC1C (stereo not drawn) | 74% (inactive) |
| CCN(CC)C(=O)COc1ccc2ccc(=O)oc2c1 | 84% (inactive) |
| O=C(Nc1cnn(C23CC4CC(CC(C4)C2)C3)c1)c1cc(-c2ccccc2)on1 | 101% (inactive) |
| Brc1ccc2nc(SCCOc3ccccc3)[nH]c2c1 | -1% (active) |
| CC(=O)Nc1nonc1-c1nnc(SCc2ccc(Cl)cc2)n1C | 42% (active) |
| CCOc1ccc(CCNc2ncnc3onc(-c4ccc(Cl)cc4)c23)cc1 | 76% (inactive) |
| CN1C(C(=O)c2ccccc2)=C(NC(=O)c2ccccc2Br)c2ccccc2S1(=O)=O | 63% (inactive) |
| c1ccc2c(c1)nc1n2CCC1 | 96% (inactive) |
| O=c1c(S(=O)(=O)c2ccccc2)cn(Cc2ccccc2)c2cc(N3CCOCC3)c(F)cc12 | 85% (inactive) |
| COC(=O)c1ccc([C@@H]2Nc3c(C)cc(C)cc3[C@@H]3C=CC[C@@H]32)cc1 | 51% (active) |
| CCCn1c2ccccc2c2cnn(CC(=O)NCCc3ccc(OCC)cc3)c(=O)c21 | -5% (active) |
| CCc1ccc(OCC(=O)Nc2ccc(Cl)c(-c3nc4ncccc4o3)c2)cc1 | 47% (inactive) |
| Cc1ccc2c(c1)N(C(=O)c1ccc(F)cc1)C(C)(C)CC2(C)c1ccccc1 (stereo not drawn) | 24% (active) |
| COc1ccc(CCNC(=O)c2cc3c(=O)[nH]c4ccc(C)cc4c3s2)cc1OC | 64% (inactive) |
| O=C(NC1CCCC1)c1ccc2c(c1)OCO2 | 69% (inactive) |
| COc1cc(OC)c(Nc2ncnc3onc(-c4cccc(Cl)c4)c23)cc1Cl | 73% (inactive) |
| CCCCn1c(NCc2ccc(OC)cc2O)nc2ccccc21 | 66% (inactive) |
| CCN1CCN(C(=O)c2ccc3c(c2)N(Cc2ccccc2)C(=O)c2ccccc2S3(=O)=O)CC1 | 129% (inactive) |
| O=C(O)c1ccc(CNCc2ccccc2Cl)s1 | 88% (inactive) |

| SMILES | survival |
| --- | --- |
| Cc1ccc(Cn2nc(C)c(NC(=O)c3cc(-c4ccc(F)cc4)on3)c2C)cc1 | 61% (inactive) |
| CCc1ccc(CNC(=O)C2COc3ccccc3C2)cc1 (stereo not drawn) | 81% (inactive) |
| O=C(c1cnc2c(c1)COc1ccc(Cl)cc1-2)c1ccccc1O | 105% (inactive) |
| O=C(O)CCC(=O)Nc1sc2c(c1C(=O)Nc1ccccc1)CCCCC2 | 92% (inactive) |
| CCCCNc1ccc(-c2nc(-c3ccccn3)no2)cc1[N+](=O)[O-] | 46% (active) |
| COc1cccc(NC(=O)Cc2csc(COc3cccc(C)c3)n2)c1 | 72% (inactive) |
| COc1cccc(N2CC(NC(=O)c3cccs3)CC2=O)c1 (stereo not drawn) | 74% (inactive) |
| COc1ccc(Cn2c(CO)cnc2SCC(=O)NCc2ccco2)cc1 | -5% (active) |
| COC(=O)c1cc(NC(=O)c2ccc(-c3ccc(Cl)cc3Cl)o2)cc(C(=O)OC)c1 | 53% (inactive) |
| O=C(NCc1ccc(Cl)cc1)C1CCCN(c2nc3ccccc3n3cccc23)C1 (stereo not drawn) | 82% (inactive) |
| COc1ccc(NC(=O)c2cc3c(=O)n(Cc4cccs4)ccc3nc2C)cc1 | 75% (inactive) |
| CC(C)C(=O)Nc1cccc(-c2nc3ccccc3o2)c1 | 112% (inactive) |
| COc1ccc(CN(C)c2ccc(-c3nc(-c4ccc(OC)c(OC)c4)no3)cc2[N+](=O)[O-])cc1 | 62% (inactive) |
| O=C(CN1CCSc2ccccc21)N1CCCCC1 | 78% (inactive) |
| CCN(CC)CC(C)CNC(=O)c1cc(-c2ccc(Br)s2)nc2ccccc12 (stereo not drawn) | 31% (active) |
| CCc1nn(CCCC(=O)NCc2ccc(OC(C)C)cc2)c(=O)c2cc3occc3n12 | 77% (inactive) |
| N#Cc1c(N2C(=O)C3C4C=CC(C4)C3C2=O)sc2c1CCCC2 (stereo not drawn) | 71% (inactive) |
| Cc1ccc(-c2cc(C(=O)N3CCN(S(=O)(=O)c4ccc(Br)s4)CC3)[nH]n2)c(C)c1 | 70% (inactive) |
| Cc1ccc(C(=O)c2cn(Cc3c(F)cccc3Cl)c3nc(C)ccc3c2=O)cc1 | 62% (inactive) |
| COc1ccc(CN2CCc3nc(N4CCN(c5ccc(F)cc5)CC4)ncc3C2)c(OC)c1OC | 119% (inactive) |
| CCOC(=O)c1cnc(N2CCN(c3ccc(C)cc3C)CC2)c2ccccc12 | 87% (inactive) |

— PubChem BioAssay AID463173 (ICCB-Longwood Screening Facility, Harvard Medical School, 2010)
